Values without a mark were called inactive. The source made the active and inactive calls. No stated cut-off is given here; in the data, active means inhibition score above about 11; inactive means the rest.
Experiment: S. cerevisiae short- and long-term growth effects – BY4741, OD595, 24 h, dose response (AID 489042)
Conditions: hits give high values
C#C[C@]1(O)[C@H](O)CC2C3CC[C@H]4C[C@@H](O)CC[C@]4(C)C3CC[C@@]21C (stereo not given in full) showed an inhibition score of 0. Nc1cc2nc3ccccc3nc2cc1N gave an inhibition score of 0. CC(=O)O[C@H]1CCC2C3CC[C@H]4[C@@H](O)[C@H](O)CC[C@]4(C)C3CC[C@@]21C (stereo not given in full) gave an inhibition score of 0. In the case of C[C@]12CCC3C(CC[C@H]4C[C@@H](O)CC[C@]34C)C1CC[C@@H]2OC(=O)[C@H](N)CCCCN (stereo not given in full), the inhibition score is reported as 0. Molecule C[C@]12CCC3C(CC[C@H]4C[C@@H](O)CC[C@]34C)[C@H]1CC[C@H]2O (stereo not given in full) has an inhibition score of 0. Molecule C[n+]1c2ccccc2nc2ccc(NCCO)cc21 has an inhibition score of 0. In the case of C=C1C(O)[C@@H]2O[C@]3(CC[C@H](/C=C/C(C)[C@@H]4CC(C)=CC5(O[C@H](C[C@@](C)(O)C(=O)O)CCC5O)O4)O3)CC[C@H]2O[C@@H]1C(O)CC(C)[C@H]1OC2(CCCCO2)CCC1C (stereo not given in full), the inhibition score is reported as 21 (active). In the case of C[C@]12CCC3C(CC[C@H]4C[C@H](O)CC[C@]34C)C1C[C@@H](CCCCl)[C@@H]2O (stereo not given in full), the inhibition score is reported as 10. For Cn1c(O)c(C(=Nc2ccc(F)cc2)c2ccccc2Cl)c(=O)n(C)c1=O, the inhibition score was 10. OCC[n+]1c2ccccc2nc2ccc(N3CCOCC3)cc21 showed an inhibition score of 0. Molecule CNc1ccc2nc3ccccc3[n+](C)c2c1 has an inhibition score of 0. With O=c1[nH]c(O)c(C=Nc2ccc(F)c(Cl)c2)c(=O)[nH]1 the inhibition score was 0. For Cn1c(=O)[nH]c2nncnc2c1=O, the inhibition score was 0. In the case of Oc1cccc2nc3ccccc3nc12, the inhibition score is reported as 21 (active). C[C@]12CCC3C(CC[C@H]4C[C@H](O)CC[C@]34C)C1CCC2=O (stereo not given in full) showed an inhibition score of 0.
